The values that follow come from PubChem BioAssay (NCATS).

Where “and” joins values, the source holds several entries; their conditions need not be identical. Identical values can stand only once. Records with an inconclusive call do not appear. Where a structure was tested more than once in an assay, its records may differ in their call. Calls of active or inactive are those of the source. The call rests on the fitted dose curve; in most records, active means well fitted inhibition curve with a large enough effect; inconclusive means small, poorly fitted or top-dose-only effect; inactive means no such curve, though single readings can be large or run the other way.
Potency means the concentration at half of the fitted maximal effect.

The experiment is described as follows: Primary qHTS for inhibitors of nuclear receptor binding SET domain protein 2 (NSD2) in an RCH-ACV wild type WT cells (2C) (AID 1645877). Further: nearly all actives have a fitted effect of over 70% in size. As to conditions: RCH-ACV (leukaemia line) NSD2 WT (2C) viability, CellTiter-Glo, 72 h; series mostly up to 44.9 µM.
With `O=C(O)CCNc1cc(N2CCc3ccccc3CC2)nc(-c2ccccn2)n1`, the Potency entry was “inactive”.
On to `CCC(=O)N1CCN(c2ccc(-n3c(=O)ccc4cnc5ccc(-c6cnc7ccccc7c6)cc5c43)cc2C(F)(F)F)CC1`, for which the Potency was 13.3 nM (active) and 20.4 nM (active).
The same measure for `CCn1c(-c2nonc2N)nc2cncc(CNC3CCNCC3)c21`: 11.5 µM (active); for `CN1CCN(c2cccc(Nc3nc4c(-c5ccc(S(C)(=O)=O)cc5)cccn4n3)c2)CC1`: 1.63 µM (active) and 8.33 µM (active).
For `COc1ccc(-c2ccc3ncc4c(c3c2)n(-c2ccc(N3CCNCC3)c(C(F)(F)F)c2)c(=O)n4C)cn1` the value was 7.3 nM (active) and 14.6 nM (active) and 18.6 nM (active); for `COc1ccc(-c2nc3ccc(C4=NNC(=O)CC4C)cc3[nH]2)cc1` (centres undefined), 5.96 µM (active) and 11.8 µM (active).
For `O=C(CC12CC3CC(CC(C3)C1)C2)Nc1cccc2nc(NCCNCCO)ccc12` the value was 20.9 µM (active).
For the compound `O=C(c1ccc(C(=O)N2CCC(N3CCCC3)CC2)c(Nc2ccccc2)c1)N1CCC(N2CCCC2)CC1`, the Potency result is “inactive”.
For `N#CC(c1ccc(Cl)cc1)c1c(Cl)cc(-n2ncc(=O)[nH]c2=O)cc1Cl` (centres undefined) the value was “inactive”; for `CNC(=O)c1ccc2c(C(=Nc3cccc(CN(C)C)c3)c3ccccc3)c(O)[nH]c2c1`, 16.6 µM (active).
`Cc1csc(-c2nnc(Nc3ccc(Oc4ncccc4-c4ccnc(N)n4)cc3)c3ccccc23)c1`: the Potency result is “inactive and 3 nM (active)”.
For `CC1(COc2ccc3c(c2)ncn3-c2ccc3cccc(N4CCC(N)CC4)c3n2)COC1`, the Potency is 2.05 µM (active) and 1.86 µM (active).
The same measure for `CN1CCc2c(n(Cc3ccc(C(=O)NO)cc3)c3ccccc23)C1`: 14.5 µM (active) and 18.6 µM (active); for `Nc1ncnc2c1c(-c1cccc(OCc3ccccc3)c1)cn2C1CC(CN2CCC2)C1` (centres undefined): 2.9 µM (active).
As to `Cc1cccc(Nc2nc(N[C@@H]3CCCC[C@H]3N)ncc2C(N)=O)c1`, the Potency is 1.48 µM (active).
For the compound `COc1cc2nccc(Oc3ccc(NC(=O)Nc4cc(C)on4)c(Cl)c3)c2cc1OC`, the Potency was 728 nM (active) and 4.17 µM (active).
The same measure for `CCN1CCN(c2ccc(Nc3cc(N(C)C(=O)Nc4c(Cl)c(OC)cc(OC)c4Cl)ncn3)cc2)CC1`: “inactive”; for `CC1(C)CC(=O)c2c(C(F)(F)F)nn(-c3ccc(C(N)=O)c(NC4CCC(O)CC4)c3)c2C1` (centres undefined): 57.8 nM (active) and 83.3 nM (active); for `CNC(=O)c1cc(Oc2ccc(NC(=O)Nc3ccc(Cl)c(C(F)(F)F)c3)c(F)c2)ccn1`: 18.3 µM (active).
